Rab9 promoter act: qHTS Assay for Rab9 Promoter Activators. Huh7 Rab9 promoter-luciferase reporter, luminescence, 24 h. Potency, µM (top dose mostly 9.22 µM), for inactives: top-dose activation, negative = inhibition, hits mostly activators. 320,000 compounds, 2.8% hits; also: % of control where 0% means no effect; nearly all actives have a fitted effect of over 60% in size
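Luminescence read-out: Huh7 cells stably expressing Rab9-luciferase, treated 24 h with compound at 37 °C, then lysed with luciferase reagent for 10 min at ambient before reading.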
NPC1 promoter act: qHTS Assay for NPC1 Promoter Activators; 320,000 compounds, 2.4% hits; Huh7 NPC1 promoter luciferase reporter, 24 h; Potency, µM (doses to about 9.22 µM), for the others: top-dose activation, hits mostly activators; also: % of control where 0% means no effect; nearly all actives have a fitted effect of over 60% in size
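Luciferase expression driven by the NPC1 promoter was measured in stably transfected Huh7 cells after a 24 h compound incubation, using a luciferase reagent and a luminescence read.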
ELG1 genotoxic: qHTS screen for small molecules that induce genotoxicity in human embryonic kidney (HEK293T) cells expressing luciferase-tagged ELG1; HEK293T ELG1-luciferase reporter, luminescence, 16 h; Potency, µM (top dose mostly 46 µM), for inactives: at the top dose activity change, positive = activation, most hits filed as activators; 330,000 compounds, 1.3% hits; AID 504466, 2011; also: % of control where 0% means no effect; nearly all actives have a fitted effect of over 60% in size
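DMSO vehicle served as control against compound-treated ELG1-luciferase HEK293T cells; exposure lasted 16 hr at 37 °C and 5% CO2, followed by ONE-Glo luminescence detection after 30 min.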
SMN2 splice up: qHTS Assay for Enhancers of SMN2 Splice Variant Expression; HEK293 SMN2-luciferase splicing reporter, luminescence, 30-36 h; Potency, µM (titrated, usually from 46.1 µM), without a hit: top-dose activity change, positive = activation, hits mostly activators; 210,000 compounds, 2.8% hits; also: % of control where 0% means no effect; nearly all actives have a fitted effect of over 55% in size
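qHTS luciferase splicing reporter: luminescence rises when SMN2 exon 7 is included in transfected HEK293 cells. Compound exposure lasted 30-36 h at 37C, with 4.5 mM final sodium butyrate as control, followed by a ONE-Glo read.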
FLuc counter: qHTS profiling assay for firefly luciferase inhibitor/activator using purifed enzyme and Km concentrations of substrates (counterscreen for miR-21 project); purified FLuc, Km substrates, luminescence inhibition; Potency, µM (top dose mostly 57.5 µM), for inactives: at the top dose activity change, negative = inhibition, most hits filed as inhibitors; 360,000 compounds, 6.9% hits; AID 588342, 2011;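 also: plate controls were vehicle for no effect and reference inhibitor for full effect; nearly all actives have a fitted effect of over 55% in size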
Target sequence (P08659 whole entry, looked up): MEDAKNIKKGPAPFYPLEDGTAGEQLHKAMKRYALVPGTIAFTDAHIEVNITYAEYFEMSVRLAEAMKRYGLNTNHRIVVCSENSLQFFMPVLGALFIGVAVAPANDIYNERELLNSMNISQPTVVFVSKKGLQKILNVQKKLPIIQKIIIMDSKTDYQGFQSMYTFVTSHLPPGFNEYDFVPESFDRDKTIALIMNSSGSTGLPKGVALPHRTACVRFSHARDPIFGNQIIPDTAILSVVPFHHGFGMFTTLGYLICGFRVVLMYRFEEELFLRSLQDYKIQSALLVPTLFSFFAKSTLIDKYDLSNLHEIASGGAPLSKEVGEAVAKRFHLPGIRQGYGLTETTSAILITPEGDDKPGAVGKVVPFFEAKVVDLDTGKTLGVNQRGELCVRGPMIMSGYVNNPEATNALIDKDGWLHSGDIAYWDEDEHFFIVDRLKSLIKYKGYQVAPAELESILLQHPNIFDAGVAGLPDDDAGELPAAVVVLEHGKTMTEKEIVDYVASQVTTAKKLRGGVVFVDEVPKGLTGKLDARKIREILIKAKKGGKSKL
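Biochemical qHTS of compounds, final roughly 60 µM downward over six points, against 10 nM purified firefly luciferase using Km concentrations of substrates (10 uM D-luciferin, 10 uM ATP) in Tris acetate pH 7.5 buffer; luminescence output.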
KinaseGlo FLuc: Counterscreen for Luciferase (Kinase-Glo TM) Inhibition. Kinase-Glo luciferase, ATP luminescence, 8 min. Potency, µM (series often up to 38.3 µM), for the others: at the top dose activity change, negative = inhibition, most hits filed as inhibitors. 200,000 compounds, 0.28% hits. Luciferin 4-monooxygenase (Photuris pensylvanica), Q27757; also: % is scaled to controls: 0 for no effect and ±100 for the full control effect; nearly all actives have a fitted effect of over 60% in size
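Kinase-Glo luciferase light output from ATP and luciferin was measured with 10 uM ATP, within the enzyme's linear range. Buffer: 50 mM imidazole pH 7.2, 50 mM KCl, 7 mM MgCl2, 0.01% Tween 20, 0.05% BSA; luminescence read after 8 min at ambient temperature.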
* = called active by the depositor; ? = inconclusive; · = no result shown; [ ] = dose if it differs, or a comment. An excerpt weighted towards active compounds, which were near 7.5% of everything screened. Calls follow the shape of the dose curve; as a rule, active = well fitted curve in the direction sought with a large enough effect; inconclusive = small, poorly fitted or top-dose-only effect, or another doubt; inactive = no such curve, though single readings can be large; an effect the other way counts as inactive or inconclusive. Potency is read from the fitted curve at half-maximal effect.

SMILES | Rab9 promoter act | NPC1 promoter act | ELG1 genotoxic | SMN2 splice up | FLuc counter | KinaseGlo FLuc
Cc1cc2oc(=O)c(CC(=O)O)c(C)c2c2occ(C(C)(C)C)c12 | 14.6% | ? | 19.7% | · | 21.3µM* | ·
CSCc1ccc(C(=O)NC(C)c2ccc(-n3ccnc3)cc2)cc1 (stereo unspecified) | 4.9% | 2.1% | 2.0% | · | -15.3% | ·
COc1ccc(NC(=O)CSC2=Nc3ccccc3C3=NC(CCC(=O)NCCc4ccccc4)C(=O)N23)c(OC)c1 (stereo unspecified) | · | · | · | · | -2.2% | ·
CCOC(=O)/C(C#N)=C/c1cc(C)n(-c2ccc(C)cc2)c1C | 1µM* | 2.82µM* | 1.84µM* | -6.7% | 2.39µM* | 2.5%
CC(=O)Nc1ccc(SCCCC(=O)c2ccccc2)cc1 | ? | ? | ? | · | 23.9µM* | ·
CC[C@H](C)[C@H](NC(=O)c1ccc(Cl)cc1)C(=O)OCC(=O)c1c(N)n(C)c(=O)n(C)c1=O | · | · | 5.6% | · | · | ·
COc1ccc(Nc2cc(Nc3ccc(OC)cc3)ncn2)cc1 | 1.9% | -1.6% | 0.1% | · | 1.6% | ·
COc1ccc(/C=C2\N=C3CCCCCN3C2=O)cc1OC | 1.6% | 14.0% | 3.7% | 26.0% | ? | -2.3%
CCc1nnc(NC(=O)c2sc3nc4c(cc3c2N)CCCCCC4)s1 | 2.82µM* | ? | ? | 12.6µM* | 4.78µM* | 1.5%
O=C1/C(=C/c2ccc3c(c2)OCO3)Oc2cc(OCC(=O)N3CCC[C@H]3C(=O)O)ccc21 | -0.9% | 2.3% | -2.3% | · | 0.536µM* | ·
COc1ccc(C(=O)Nc2nnc(SCc3cc(=O)n4cc(Cl)ccc4n3)s2)cc1 | · | · | · | · | -19.0% | ·
COc1ccc(/C=C/C(=O)O)cc1S(=O)(=O)N1CCc2ccccc2C1 | 3.2% | 0.9% | -3.0% | -4.8% | -6.5% | 2.4%
CCN1C(=O)S/C(=C/c2cn(C)c3ccccc23)C1=O | -1.5% | -1.6% | 5.2% | 14.5% | 12µM* | -8.5%
COc1ccc(-c2nnc(Nc3ccc(OCC(N)=O)cc3)c3ccccc23)cc1 | · | · | · | -22.5% | 3.1% | ·
COc1cccc(-c2cc(C(=O)N3CCCc4ccccc43)no2)c1 | 2.5% | 28.2% | 7.1% | ? | 12µM* | -2.8%
CC(=O)Nc1cc(C)c(S(C)(=O)=O)c(C)c1 | -1.0% | -2.1% | -0.6% | 17.3% | 6.4% | -0.6%
Cc1ccc(CNC(=O)C(C(C)C)N2Cc3ccccc3C2=O)cc1 (stereo unspecified) | · | · | · | · | -1.8% | ·
O=C(Nc1cccc(Cl)c1)NC1CCCCC1 | ? | ? | 8.3% | 28.9% | ? | -5.8%
C/C(=N\NC(=O)CSc1nc(C)cc(C)n1)c1ccc2c(c1)OCCO2 | 23.8% | ? | 11.7% | 2.8% | ? | -2.8%
Fc1ccc(-n2ncc3c(NC4CCCCCC4)ncnc32)cc1 | · | · | · | · | 4.78µM* | ·
CCOc1ccc(NS(=O)(=O)c2ccc(C(=O)N3CCN(C(C)=O)CC3)cc2)cc1 | 2.4% | -0.8% | -12.3% | · | 5.2% | ·
Cc1ccc(C)c(N2CCN(C(=O)c3ccc(NC(=O)c4nsc5ccccc45)cc3)CC2)c1 | · | · | · | · | 16.9µM* | ·
O=C(COc1ccccc1-c1nc(-c2ccccc2)no1)Nc1ccc([N+](=O)[O-])cc1 | · | · | · | · | 2.7% | ·
CC(=O)Oc1ccc(-c2csc(Nc3cccc(C)n3)n2)cc1 | ? | 2.24µM* | 13µM* | · | 3.38µM* | ·
CN(C)C(CNC(=O)CNC(=O)c1ccc2ccccc2c1)c1ccccc1 (stereo unspecified) | -4.4% | ? | 3.2% | · | 0.3% | ·
SMILES | Rab9 promoter act | NPC1 promoter act | ELG1 genotoxic | SMN2 splice up | FLuc counter | KinaseGlo FLuc
CCn1nc(C(=O)OCC(=O)c2c[nH]c3ccccc23)c2ccccc2c1=O | 0.8% | 4.7% | 2.7% | -9.6% | 23.9µM* | -3.2%
COc1ccc(-c2cc(C(=O)N3CCCC(C(F)(F)F)C3)c3ccccc3n2)cc1OC (stereo unspecified) | 0.7% | -0.9% | -16.5% | · | ? | ·
Cc1ccc(/C=C/C(=O)Nn2cnnc2)cc1 | -8.7% | -4.6% | 8.8% | -6.3% | 5.36µM* | -7.8%
COc1ccc(C(=O)N/N=C/c2c(CO)cnc(C)c2O)cc1 | 0.1% | 1.3% | -10.2% | -72.7% | 21.3µM* | -1.7%
CC(C)Oc1ccc(CNC(=O)c2cccc(NC(=O)c3nsc4ccccc34)c2)cc1 | · | · | · | · | 9.53µM* | ·
Clc1cccc(-n2ncc3c(NC4CCCCC4)ncnc32)c1 | · | · | · | · | 4.78µM* | ·
CCc1ccc(C(=O)COC(=O)CNC(=O)CNS(=O)(=O)c2ccccc2)cc1 | 3.4% | 1.0% | 1.0% | · | 19µM* | ·
Cn1nc(C(=O)Nc2nc3ccc(S(C)(=O)=O)cc3s2)ccc1=O | -1.3% | 0.4% | 10.6% | -1.9% | 10.7µM* | ?
CSCc1ccc(C(=O)NC2CC(C)(C)Cc3c2cnn3-c2ccc(F)cc2)o1 (stereo unspecified) | 2.5% | -1.2% | 0.4%[9.26 µM] | · | -3.2% | ·
CC(=O)Nc1ccc(Cc2ccc3[nH]c(=O)cc(C)c3c2)cc1 | -0.5% | -2.9% | 20.6µM* | 8.1%[9.22 µM] | 2.6% | 0.8%[7.66 µM]
COc1ccc(CNC(=O)C2CCN(c3nc4ccccc4[nH]3)CC2)c(OC)c1 | · | · | · | · | -3.1% | ·
O=C(O)CCC(=O)c1ccc2ccc3cccc4ccc1c2c34 | -3.5% | -0.6% | 4.4% | -13.0%[9.22 µM] | 21.3µM* | -1.7%[7.66 µM]
O=C(Nc1ccc2c(c1)OCO2)c1cc2nc(C3CC3)cc(C(F)(F)F)n2n1 | 16.9% | 15.5% | 6.5% | -16.8% | -16.3% | -2.2%
COCCCNC(=O)c1ccc(-n2c(-c3ccccc3)cc3c2CCCC3)cc1 | · | · | · | · | -0.8% | ·
CCOC(=O)c1c(NC(=O)/C=C/c2ccc(C)cc2)sc2c1CCCC2 | · | · | · | -6.8% | -1.2% | ·
CCc1ccc(-c2cc3c(=O)n(CC(=O)NCCCN4CCC(Cc5ccccc5)CC4)nc(C)n3n2)cc1 | 1.4% | -1.8% | 11.9% | · | ? | ·
Clc1ccc2nc(-c3ccc(N4CCOCC4)cc3)c(Nc3ccccc3)n2c1 | · | · | · | 2.1% | ? | ·
CC(=O)Nc1ccc(SCC(=O)O)cc1 | 3.4% | -5.1% | -0.9% | 4.0% | 1.1% | 2.0%
O=C(Nc1ccccc1Cl)c1ccc2c(=O)n3c(nc2c1)CCC3 | 1.12µM* | 3.55µM* | ? | · | 10.7µM* | ·
COc1ccc2c(CNCc3cccs3)c(C(=O)O)n(Cc3ccccc3C)c2c1 | · | · | · | · | -3.2% | ·
CCCCn1c(N)c(N(CCOC)C(=O)c2ccc3c(c2)OCCO3)c(=O)[nH]c1=O | -2.9% | -7.7% | 0.0% | · | 2.5% | ·
O=C(Nc1nnc(-c2ccc(Br)cc2)o1)c1ccco1 | ? | 22.3% | 5.5% | · | 2.69µM* | ·

Source: PubChem BioAssay
